Assay outcomes from PubChem BioAssay.
Most compounds without a hit are left out; they make up all but 12% or so of the library.
CHX counter: counter-screen hit for Shiga toxin inhibitors, cycloheximide | cell reporter, cycloheximide protein synthesis inhibition counterscreen | 12% of 300,000 active | AID 2314 | max response, %; in the data active means max response mostly above about 13%, no sharp cut-off; inactive means mostly below about 14%; further: read at 38.3 µM for the half of the compounds with a filed dose; 0% is about no effect
Shiga inhibitor: blocks Shiga toxin action in Vero cells; Vero cells, Shiga toxin protein synthesis inhibition reporter; inhibition, % at 38.7 µM; 9.2% of 290,000 active; in the data active means inhibition mostly above about 28%, no sharp cut-off; inactive means mostly below about 43%; further: 0% is about no effect
Sm TGR inh: blocks Schistosoma mansoni thioredoxin glutathione reductase; Q962Y6; purified TGR, DTNB reduction, TNB absorbance 405 nm; Potency, µM (titrated, usually from 114 µM), for inactives: top-dose activity change, negative = inhibition, most hits filed as inhibitors; 3% of 360,000 active; active means well fitted inhibition curve with a large enough effect; inconclusive means small, poorly fitted or top-dose-only effect; inactive means no such curve, though single readings can be large or run the other way; further: potency means the concentration at half of the fitted maximal effect; on the % scale 0 is the no-effect control and ±100 the full control effect; nearly all actives have a fitted effect of over 60% in size
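First, TGR (20 nM dispensed) and NADPH were mixed with compound. Second, a 15 min room-temperature incubation followed. Third, further NADPH and then DTNB were added to start the reaction. Finally, TNB absorbance was monitored kinetically.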
FMDV antiviral: blocks foot and mouth disease virus; 1.2% of 410,000 active; FMDV antiviral cell-based qHTS; Potency, µM (titrated, usually from 57.9 µM), inactives show at the top dose activity change, negative = inhibition, most hits filed as inhibitors; calls by dose curve; tested in HEK293T cells; further: read-out not given here; potency means the concentration at half of the fitted maximal effect; on the % scale 0 is the no-effect control and ±100 the full control effect; nearly all actives have a fitted effect of over 45% in size
* hit, by the source's call; ? = inconclusive; nt = no result given; + = active, no number; [ ] = remark or other dose.

SMILES | CHX counter | Shiga inhibitor | Sm TGR inh | FMDV antiviral
Cc1ccsc1C(=O)OCC(=O)N1CCOCC1 | 35* | 73* | 0% | 70%
CCOC(=O)NC(=O)COC(=O)CCCSc1nc2ccccc2s1 | 2 | 13 | 1% | -21%
CCCC(O)(CCC)C(=O)NN(C(=O)CCl)c1ccccc1 | 2 | -7 | 11µM* | ?
Cc1ccc(OCCCC(=O)Nc2ccc(Cl)c(S(=O)(=O)N3CCOCC3)c2)cc1 | nt | nt | -2% | ?
COc1c(F)c(F)c(C(=O)Nc2ccc(N3CCN(C(C)=O)CC3)c(Cl)c2)c(F)c1F | 0 | -6 | -23% | ?
CC(C)(C)c1ccc(O)c(N=Cc2cc3c(cc2[N+](=O)[O-])OCO3)c1 | 2 | nt | -28% | -21%
NC(=O)c1cc(N2CC2)c([N+](=O)[O-])cc1[N+](=O)[O-] | nt | nt | nt | 1.3µM*
CCc1ccc(NC(=O)CSc2nc3ncccc3[nH]2)cc1 | nt | nt | 5% | 4%
CC(C)(C)NC(=O)CSc1nc(-c2ccc(F)cc2)cs1 | 32* | 83* | 4% | -6%
Nc1c(C(=O)Nc2ccc(Cl)c(C(=O)O)c2)sc2nc3c(cc12)CCCC3 | 18 | 8 | -23% | 0%
O=C(CCC(=O)c1cccs1)Nc1nnc(C2CC2)s1 | 17* | 4 | 5% | 25%
O=C(COC(=O)c1cccc(N2C(=O)C3CC=CCC3C2=O)c1)c1ccccc1 (stereo not given) | 27* | 55* | -35% | 8%
O=C(COc1ccc2c(c1)OCO2)NC12CC3CC(CC(C3)C1)C2 | 17* | 44* | 7% | 12%
Cc1cc(C)nc(SCC(=O)N/N=C\C(Br)=C\c2ccccc2)n1 | 5 | -7 | -3% | ?
CCOc1ccc(NC(=O)Nc2cccs2)cc1 | 47* | 61* | 0% | 1%
CCOC(=O)c1ccc(NS(=O)(=O)c2cc(Br)cc3c2N(C(C)=O)C(C)C3)cc1 (stereo not given) | nt | nt | 12% | 25%
CC1CCN(CCCOc2ccc(OCc3ccccc3)cc2)CC1 | 24* | 81* | 3% | 16%
CC(C)c1nc2scc(-c3ccc(Cl)cc3)c2c(=O)n1N | 38* | 73* | 21% | -21%
CCOc1cc(/C=N/NC(=O)Nc2ccccc2)ccc1O | 37* | 72* | -3% | 67%
CC(=O)C1=C(S(=O)(=O)c2ccc(C)cc2)CS(=O)(=O)C1 | 20* | 29 | nt | ?
COc1ccc(N2CC(NC(=O)COc3ccc(F)cc3)CC2=O)cc1OC (stereo not given) | nt | nt | -6% | -16%
Cc1ccccc1C(=O)Nc1cccc(NC(=S)NC(=O)c2cccs2)c1 | -1 | 15 | -26% | 9%
CCOC(=O)C1(Cc2ccccc2)CCCN(C(=O)c2cnn(CC)c2)C1 (stereo not given) | 29* | 73* | -12% | 23%
CC(=O)c1ccc(NC(=O)c2cnn(-c3cccc(F)c3)c2-n2cccc2)cc1 | nt | nt | 4% | 0%
CC1CC(C)CN(S(=O)(=O)c2ccc3c(c2)CCN3C(=O)C2CC2)C1 (stereo not given) | -2 | 1 | -7% | -11%
SMILES | CHX counter | Shiga inhibitor | Sm TGR inh | FMDV antiviral
Nc1nc(-c2ccccc2)nn1C(=O)c1ccco1 | 8 | 19 | 4% | 4%
O=C(O)/C(=C\c1ccc(-c2ccc(F)cc2)o1)c1ccccc1 | 9 | -9 | 18µM* | 29%
CC(C)(C)c1ccc(NC(=O)CC2(C(F)(F)F)OCCO2)cc1 | 32* | 33 | -6%[11.4 µM] | nt
COc1ccc(/C=N\NC(=O)c2ccc(F)cc2)cc1COc1cc(F)ccc1[N+](=O)[O-] | 8 | -1 | -10% | 25µM*
CCN1C(=O)c2ccc(C(=O)NCc3ccc4c(c3)OCO4)cc2C1=O | -1 | 13 | -11% | 2%
Cc1cc(C)cc(NS(=O)(=O)c2ccc3c(c2)NC(=O)C(C)S3)c1 (stereo not given) | nt | nt | -1% | 46%
COC(=O)N1CCCc2cc(S(=O)(=O)N3CCN(c4ccccc4)CC3)ccc21 | nt | nt | 12% | -29%
CN(C(=O)c1ccc2c(=O)n3c(nc2c1)CCCCC3)c1ccccc1Cl | 19* | 24 | 11% | 24%
CCc1ccc(NC(=O)CCNC(=O)N2C[C@H]3C[C@@H](C2)c2cccc(=O)n2C3)cc1 | 27* | 31* | 0% | 18%
COC(=O)c1c(NC(=O)CCCOc2ccc(C(C)(C)C)cc2)sc2c1C(C(=O)OC)CC2 (stereo not given) | 15 | 25 | 16% | 35µM*
Cc1cc(C)cc(NC(=O)c2sc3nc[nH]c(=O)c3c2C)c1 | nt | nt | 10% | -19%
O=C(NC12CC3CC(CC(C3)C1)C2)c1ccco1 | 0 | -16 | -13% | 2%
CCc1ccc(NC(=O)Nc2ccc3c(c2)CCC3)cc1 | 32* | 62* | -1% | 13%
COc1ccc(CNC(=O)CCn2c(=O)c3cccn3c3ccc(F)cc32)cc1OC | nt | nt | 8% | -8%
CN(CC(=O)Nc1nc2ccccc2s1)S(=O)(=O)c1ccc(Br)cc1 | 9 | 24 | -3% | 35µM*
CSc1ccc(Cn2c(C)c(C(=O)NCc3ccc(Cl)c(Cl)c3)sc2=O)cc1 | nt | nt | nt | -2%
COc1cccc(OC)c1C(=O)Nc1cccc(S(=O)(=O)Nc2ccccc2Cl)c1 | nt | nt | nt | -2%
O=C(NCc1ccc(Cl)cc1)C(=O)Nc1cccc(Br)c1 | nt | nt | -8% | -4%
C/C(=N\NC(=O)c1c(Br)cnn1C)c1ccc(NC(=O)c2ccc(F)cc2)cc1 | 43* | 86* | nt | 15%
Cc1ccccc1C1c2[nH]c3ccccc3c2CCN1C(=O)c1ccc(=O)n(C)n1 (stereo not given) | -2 | 9 | -10% | 3%
Cc1ccc(-n2ncc3c(NCc4cccnc4)ncnc32)cc1C | 45* | 115* | -1% | 1%
C/C=C(\C)C(=O)OC1c2c(ccc3ccc(=O)oc23)OC(C)(C)C1OC(C)=O (stereo not given) | -2 | -2 | -25% | -12%
CCCC(CCC)=NNC(=O)c1ccccc1F | 19 | 17 | 17% | 40%
COc1ccc(CCNC(=O)Cn2nnc(-c3cccc(C(F)(F)F)c3)n2)cc1OC | nt | nt | -5% | -18%
COc1ccc(-c2noc(-c3ccc(Br)o3)n2)cc1 | 30* | 69* | 12% | 24%
SMILES | CHX counter | Shiga inhibitor | Sm TGR inh | FMDV antiviral
CN1C2CCC1/C(=C\c1ccc(F)cc1)C(=O)/C2=C/c1ccc(F)cc1 | -5 | -17 | -11% | -5%
CCNC(=O)CSc1nc(-c2ccc(F)cc2)cs1 | 32* | 101* | -12% | 55%
CCCCNc1ncnc2c1cnn2-c1ccc(C)cc1C | 15* | 14 | 4% | -6%
COc1ccc(-c2cc3nnc(-c4ccccc4)nc3s2)cc1 | 50* | + | -11% | -30%
N=C1C(c2nc3ccccc3s2)=C(O)CN1Cc1ccco1 | 26* | 67* | ? | 13%
Cc1nc(N/N=C/c2ccccc2)nc(N(C)c2ccccc2)c1[N+](=O)[O-] | -2 | -4 | -2% | -23%
Cc1ccccc1Oc1ncnc2oc(-c3ccccc3)cc12 | -2 | 11 | -20% | 0%
Clc1ccc(OCc2cn3ccccc3n2)c2ncccc12 | 37* | 90* | 5% | 45%
Cc1cccc(C)c1NC(=O)CCS(=O)(=O)c1cccc2nonc12 | -5 | 7 | -1% | -4%
COc1cccc(Nc2nnc(SCc3nc4ccccc4s3)s2)c1 | 65* | 109* | -2% | 53%
